Screens as filed in PubChem.
This excerpt belongs to a sample that is enriched for hits.
Lassa entry inh: inhibitors of Lassa virus binding or cell entry; actives 1.2% (n = 300,000); Lassa virus pseudotype entry inhibition, cell reporter; AID 540256; Potency, µM (highest dose often 37.9 µM), for inactives: top-dose activity change, negative = inhibition, most hits filed as inhibitors; calls by dose curve; tested in HEK293 cells; note: potency is the fitted concentration of half-maximal effect; % is set by controls: 0 for no effect and ±100 for the full control effect; nearly all actives have a fitted effect of over 50% in size
Marburg entry inh: blocks Marburg virus binding to or entry into cells | Marburg virus pseudotyped entry inhibition, cell reporter | actives 1.8% (n = 300,000) | Potency, µM (highest dose often 37.8 µM), for the others: top-dose activity change, negative = inhibition, actives largely listed as inhibitors; calls by dose curve; tested in HEK293 cells; note: potency is the fitted concentration of half-maximal effect; % is set by controls: 0 for no effect and ±100 for the full control effect
Shiga toxin inh: blocks Shiga toxin action in Vero cells | Vero cells, Shiga toxin protein synthesis inhibition reporter | inhibition, % at 38.7 µM | actives 9.2% (n = 290,000); in the data active = inhibition mostly above about 28%, no sharp cut-off; inactive = mostly below about 43%; note: 0% is about no effect
Cycloheximide cs: counter-screen hit for Shiga toxin inhibitors, cycloheximide; cell reporter, cycloheximide protein synthesis inhibition counterscreen; max response, %; actives 12% (n = 300,000); in the data active = max response mostly above about 13%, no sharp cut-off; inactive = mostly below about 14%; note: read at 38.3 µM for the half of the compounds with a filed dose; 0% is about no effect
AMA1-RON2 inh: AMA1-RON2 (P. falciparum) interaction inhibition; AlphaScreen AMA1-biotinylated RON2 peptide binding; Potency, µM (doses to about 58.2 µM), for inactives: top-dose activity change, negative = inhibition, hits mostly inhibitors; actives 0.2% (n = 360,000); active = well fitted inhibition curve with a large enough effect; inconclusive = small, poorly fitted or top-dose-only effect; inactive = no such curve, though single readings can be large or run the other way;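 note: potency is the fitted concentration of half-maximal effect; 0% = vehicle wells and -100% = peptide control; nearly all actives have a fitted effect of over 45% in size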
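AMA1 (3D7) with his tag at 25 nM final met compounds first, then biotinylated RON2 peptide at 25 nM; detection used donor plus acceptor beads, 10 µg/mL apiece, read by AlphaScreen after 30 min at room temperature.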
* hit, by the source's call; ? = inconclusive; . = no result given; [ ] = remark or other dose.

SMILES	Lassa entry inh	Marburg entry inh	Shiga toxin inh	Cycloheximide cs	AMA1-RON2 inh
CCOC(=O)c1cnn2c(C)cc(-c3ccccc3)nc12	6.8%	9.1%	68.2*	36.1*	-5.6%
COc1cc(/C=C/C(=O)OCC(=O)Nc2ccc3c(c2)OCO3)ccc1O	.	.	.	.	10.5%
c1cncc(C2Nc3ccccc3-c3nc4ccccc4n32)c1 (stereo not given)	-12.7%	-2.9%	29.2*	30.5*	11.9%
CCCC(=O)OCC(=O)c1[nH]c(C)c(C(C)=O)c1C	?	1.1%	49.3	35.3*	7.8%
O=C(NN=Cc1c(O)ccc2ccccc12)c1ccncc1	3.16µM*	3.16µM*	.	.	-4.7%
Cc1cccc(-c2nnc(SCCC(=O)N3CCOCC3)o2)c1	?	3.0%	50.3	9.0	-19.2%
OCCC1CN(Cc2cccn2-c2ccccn2)CCN1Cc1ccccc1 (stereo not given)	.	.	-15.5	0.8	2.2%
COCC(C)n1c(SCC(=O)NC(=O)Nc2ccc3c(c2)OCCO3)nc2ccccc2c1=O (stereo not given)	1.9%	-13.6%	64.9*	33.4*	-16.5%
Nc1c(C(=O)O)sc2nc3c(cc12)CCCC3	.	.	3.8	-1.2	12.7%
Cn1c(SCc2ccccc2)nnc1-c1c[nH]c2ccccc12	.	.	48.2*	20.6*	-4.3%
CCC(=O)Nc1ccc(-c2nc3ncccc3o2)cc1C	4.1%[46.1 µM]	19.1%[46.1 µM]	.	.	.
CC(C)c1nnc(NC(=O)C2CCCO2)s1 (stereo not given)	.	.	0.8	13.3	-7.7%
O=C(NNC(=S)NC(=O)c1ccccc1)c1cccc([N+](=O)[O-])c1	-13.1%	-15.7%	5.6	15.2	69.7%
O=C(c1cncc(Br)c1)N1CCc2ccccc2C1	7.6%	?	-3.1	-1.4	10.0%
O=C(Oc1ccccc1)c1ccccc1	-38.3%[46.1 µM]	7.5%[46.1 µM]	.	.	10.9%
COc1cc(SC)ccc1C(=O)N1CCN(c2ccccc2OC)CC1	?	?	9.0	-6.4	15.4%
Cc1c(C(=O)/C=C/N(C)C)nnn1-c1ccc(Cl)c(Cl)c1	.	.	43.5	14.6	3.2%
CC(=O)N(Cc1cccnc1)c1cccc(-c2nc3ccccc3s2)c1	-22.0%	?	63.4	-2.2	-4.1%
Cc1ccc(-c2cc(C(=O)NCc3ccco3)c3ccccc3n2)s1	-18.1%	?	29.5	9.3*	8.6%
CC(/C=C/c1ccccc1F)=N\NC(=O)c1cccc(F)c1	?	?	64.6*	46.2*	106.0%
CC(C)CN=CC1=C(O)c2ccccc2C1=O	?	1.0%	71.9*	36.6*	13.5%
O=C(Nc1nc2ccccc2[nH]1)C12CC3CC(CC(C3)C1)C2	?	?	63.2	39.9*	7.9%
CC(=O)Nc1ccccc1OCCOc1ccc(Br)cc1	?	?	17.2	4.9	0.2%
CC1CCCCC12NC(=O)N(CC(=O)NC(=O)Nc1ccc3c(c1)OCCO3)C2=O (stereo not given)	?	-3.2%	104.8*	33.2*	3.9%
O=C(Cc1c(Cl)cccc1Cl)OCC(=O)N1CCN(C(=O)c2ccco2)CC1	4.2%[46.1 µM]	-3.7%[46.1 µM]	12.9	8.1	8.1%
SMILES	Lassa entry inh	Marburg entry inh	Shiga toxin inh	Cycloheximide cs	AMA1-RON2 inh
CC(=O)c1ccc(Nc2ccc(-c3ccccc3C)nn2)cc1	2.1%	-15.3%	106.6*	54.6*	27.9%
COc1ccc(NC(=O)O/N=C/c2ccccc2)cc1	.	.	78.5*	39.8*	-2.6%
NC(Cc1ccccc1)c1nc2ccccc2[nH]1 (stereo not given)	18.2%	16.3%[46.1 µM]	47.6*	18.0*	11.8%
O=C(CCCc1ccccc1)NCCC1=CCCCC1	10.0%	5.8%[14.2 µM]	20.1	27.4*	-3.3%
COC(=O)c1ccccc1NC(=S)N(Cc1ccc2c(c1)OCO2)Cc1cc2cc(OC)ccc2[nH]c1=O	?	?	-5.5	-1.2	-6.8%
C=CCc1ccc(OCC(O)CN2CCN(Cc3ccc(Cl)cc3)CC2)c(OC)c1 (stereo not given)	?	8.2µM*	-7.5	-4.2	-10.1%
Fc1ccccc1CCNc1c2c(nc3ncnn13)CCCC2	-13.6%[46.1 µM]	6.31µM*	-2.2	-2.6	0.0%
Nc1c(C(=O)Nc2cccc(C(=O)O)c2)sc2nc3c(cc12)CCCC3	3.16µM*	?	49.2	17.6*	-1.8%
O=C(Nc1ccc(F)c(Cl)c1)Nc1nnc([C@@H]2O[C@H](CO)[C@@H](O)[C@H]2O)s1	.	.	.	.	9.8%
CC1C/C(=N\NC(N)=S)c2cc(Cl)ccc2S1 (stereo not given)	?	12.6µM*	-12.0	-2.2	44.1%
O=C(NC1=NCCS1)c1csc2ccccc12	?	-1.4%	58.8*	39.3*	23.4%
CCC(CC)C(=O)Nc1cccc(C(=O)Nc2ccc3c(c2)OCO3)c1	-0.2%	18.7%	79.8*	43.2*	19.5%
O=C(COc1ccccc1F)Nc1ccc2nc(SCC(=O)N3CCOCC3)sc2c1	-21.4%[46.1 µM]	?	.	.	.
CCN1CCN(c2cc(C)c3cc(NC(=S)NCCCN4CCc5ccccc5C4)ccc3n2)CC1	-24.0%	12.6µM*	27.3	-11.0	-11.5%
COc1ccc(NC(=O)[C@H](Cc2c[nH]c3ccccc23)NC(=O)[C@@H]2Cc3ccccc3CN2)cc1	.	.	15.1	19.3*	43.4%
COc1ccc(NC(=S)NC(=O)c2cncc(Br)c2)cc1	-0.6%	0.0%[14.2 µM]	.	.	78.6%
Cc1ccc(Nc2nc(Cl)c(C=O)s2)cc1Cl	.	?	24.8	23.5*	22.4%
Cc1ccc(O)c(-c2cc(-c3cccc(F)c3)n[nH]2)c1	?	?	59.9	24.2*	27.8%
C=CCn1cc(/C=C/c2cc[n+](C)cc2)c2ccccc21	.	.	-7.4	-4.0	-6.6%
CCCC[C@@H]1CC2=C(C(=O)OC(C)(C)O2)[C@@H](c2ccc(F)cc2)O1	.	.	.	.	-3.8%
CCOC(=O)c1ccc(NC(=O)c2ccc3c(c2)OCO3)cc1	?	?	28.0	19.3*	-3.8%
C=CCN1N=C(/C=C/c2ccccc2)CCC1=O	-12.9%	19.2%[46.1 µM]	50.5	20.2*	8.4%
O=C(NC1CC1)C1CCN(c2ncnc3c2sc2cccc(F)c23)CC1	.	.	-12.8	-1.2	-0.3%
CC(=O)Oc1ccccc1C(=O)O	?	?	.	.	-25.8%
Cc1ccc(/C(N)=N/OC(=O)c2ccc3c(c2)OCO3)cc1	?	?	98.1*	73.5*	-9.2%
SMILES	Lassa entry inh	Marburg entry inh	Shiga toxin inh	Cycloheximide cs	AMA1-RON2 inh
Fc1ccc(-c2csc(-c3cccnc3)n2)cc1F	.	.	60.9*	22.5	-10.5%
CC(C)CNC1=C(C(=S)Nc2ccccc2)C(=O)CC(C)(C)C1	?	?	-2.7	-5.0	-18.9%
O=C(/C(=C/c1ccc(Cl)cc1)c1nc2ccccc2[nH]1)c1cccs1	.	0.2%	47.4	62.2*	57.2%
CN(CC(=O)Nc1ccccc1Cl)C(=O)c1cccc(S(=O)(=O)N2CCN(c3ccccc3)CC2)c1	?	?	.	.	0.7%
CC(C)(C)c1csc(NC(=O)c2ccc(Cl)s2)n1	?	?	102.6*	62.8*	19.4%
NC(=Nc1ccccc1)Nc1ccccc1	.	.	-11.0	-2.2	-7.2%
Cc1ccc(CN2CCC(n3nccc3NC(=O)c3ccccc3C)CC2)o1	?	-0.5%	27.2	-1.8	-4.6%
